# Assay outcomes deposited in PubChem by several laboratories.
# Most compounds without a hit are left out; they make up all but 27% or so of the library.
# CYP2C9 activ: human CYP2C9 activators, primary screen, biochemical, luminescence; recombinant CYP2C9, luciferin-H conversion; stronger effect = higher value; factor 1 = untreated enzyme, 0 = blocked; AID 1024, 2008; activation factor at 5 µM; actives 1.4% (n = 96,000);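 active = activation factor of 2 or more for CYP2C9 at a 5 µM dose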;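 also: 0 = sulfaphenazole-blocked wells and 1 = vehicle-only wells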
# Target sequence (P11712 whole entry, looked up): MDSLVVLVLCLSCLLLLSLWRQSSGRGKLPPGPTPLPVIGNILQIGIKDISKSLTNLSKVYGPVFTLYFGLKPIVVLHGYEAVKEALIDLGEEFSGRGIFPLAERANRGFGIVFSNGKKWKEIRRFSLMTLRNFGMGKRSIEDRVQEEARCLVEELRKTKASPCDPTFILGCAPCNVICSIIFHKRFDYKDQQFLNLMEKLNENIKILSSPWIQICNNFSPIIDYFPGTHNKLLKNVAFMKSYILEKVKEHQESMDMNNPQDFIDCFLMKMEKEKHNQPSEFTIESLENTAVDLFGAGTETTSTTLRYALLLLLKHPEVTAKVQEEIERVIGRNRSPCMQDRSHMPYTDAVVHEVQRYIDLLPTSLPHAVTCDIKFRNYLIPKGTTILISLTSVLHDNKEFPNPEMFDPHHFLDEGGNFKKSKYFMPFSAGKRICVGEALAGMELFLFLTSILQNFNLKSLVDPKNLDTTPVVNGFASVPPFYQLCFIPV
# CYP2C19 activ: human CYP2C19 activators, primary screen, biochemical, luminescence; Cytochrome P450 2C19 (Homo sapiens), P33261; recombinant CYP2C19, luciferin-H EGE luminescence; stronger effect = higher value; 0 = fully inhibited enzyme, 1 = untreated enzyme; activation factor at 5 µM; 96,000 tested, under 10 active;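 active = activation factor of at least 2 at 5 µM in the primary screen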;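 also: 0 = wells with 2.5 mM tranylcypromine and 1 = vehicle-only wells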
# Pyk2 oligo antag: antagonists of Pyk2 self-association, primary screen, Q293 cells, FERM NanoBiT luminescence, HTS; actives 0.83% (n = 99,000); stronger effect = lower value; z-score (the deposit names both 25 µM and 10 µM); AID 1347419, 2020;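 active = Z-score of -3 or lower, scaled per plate to the spread of control and sample wells; inactive = z-score above -3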;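 also: negative z-score means lost luminescence so less FERM oligomerization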
# CYP2C19 inh: blockers of cytochrome P450 2C19 activity – biochemical, luminescence, ADME assay, primary screen | AID 778, 2007 | CYP2C19 Supersomes, luciferin-H EGE luminescence, 30 min | actives 21% (n = 96,000) | inhibition, % at 5 µM | P33261;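 active = CYP2C19 inhibition above a set limit at 5 µM in the primary screen, cut at about 50% in these data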;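 also: plate controls were negative control wells for no effect and 2.5 mM tranylcypromine positive control for full effect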
# Cav32 inh: Cav3.2 calcium influx blockers – cell-based, Fluo-4 calcium fluorescence, FDSS, MLSMR library, primary screen; actives 4% (n = 100,000); B-score at 10 µM; Cav3.2-expressing cells; stronger effect = lower value; Voltage-dependent T-type calcium channel subunit alpha-1H (Homo sapiens), O95180; AID 449739, 2010;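 active = single-dose well whose peak fluorescence ratio is a statistical outlier from its plate by either plate-standardised score or position-corrected B-score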
# CYP2C9 inh: blockers of cytochrome P450 2C9 activity – biochemical, luminescence, ADME assay, primary screen; P11712; CYP2C9 Supersomes, luciferin-H conversion; inhibition, % at 5 µM; actives 20% (n = 96,000); AID 777, 2007;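 active = blocking of liver enzyme CYP2C9 beyond about 50% at 5 µM, limit read from the data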
# Numbers without * were called inactive; . = no result given.
SMILES,CYP2C9 activ,CYP2C19 activ,Pyk2 oligo antag,CYP2C19 inh,Cav32 inh,CYP2C9 inh
Cc1c(C(=O)NCCCN2CCCC2=O)oc2ccc(S(=O)(=O)N3CCOCC3)cc12,1.1,1.1,0.71,-14,0.91,-7
CC(=O)Nc1cc(S(=O)(=O)Nc2ccccc2)c(C)cc1C,1.1,0.8,-0.99,21,.,-8
CC(=O)Nc1ccc(NC(=O)CSc2nc3ccccc3o2)cc1,.,.,2.9,.,.,.
CCn1cc(S(=O)(=O)CC(=O)Nc2ccc(C)cc2)c2ccccc21,0.7,0.1,0.36,90*,-0.86,32
CSc1ccccc1NC(=O)Cn1c(-c2cscn2)nc2ccccc21,0.2,0,-0.45,98*,-1.1,78*
CCOC(=O)N1CCN(C(=O)CN(c2ccc(Oc3ccccc3)cc2)S(C)(=O)=O)CC1,0.1,0.3,0.79,70*,-0.66,86*
CCOc1ccc(-n2c(SCC(=O)Nc3ccccc3C)n[nH]c2=O)cc1,1.2,0.8,-1.1,20,-0.54,-24
O=C(NCCCN1CCOCC1)c1onc(CSc2ccccn2)c1C(=O)NCCCN1CCOCC1,.,.,.,.,1.7,.
CCOC(=O)c1ccc(N2Cc3cc(C)c(C)cc3C2)cc1O,1.1,1.1,.,-14,.,-15
N#Cc1cn(Cc2ccccc2)c2ccccc12,0.2,0.1,-1.4,91*,-4.3,84*
COC(=O)c1c(C)[nH]c(C(=O)CSc2ccc(Cl)cc2)c1C,0.3,0.7,1.1,27,-0.15,68*
COc1cc2c(cc1O)CCN(C(=O)c1ccco1)C2C (stereo not drawn),0.5,0.3,-1,65*,0.91,47
COc1ccc(COCCN2CCN(S(=O)(=O)c3ccc(C)cc3)CCC2=O)cc1,.,.,.,.,0.022,.
Cc1ccc(-c2nsc3c(N4CCN(C(=O)c5ccco5)CC4)ncnc23)cc1,0.8,0.9,.,10,.,23
COc1ccc(OC)c(-n2c(SCC(=O)Nc3cc(C)on3)nnc2-c2c[nH]c3ccccc23)c1,0.3,0.2,.,84*,-2.5,68*
O=C(COc1ccc(S(=O)(=O)NC2CCCC2)cc1)N1CCCCCC1,0.6,0.9,0.86,8,-0.2,36
COc1ccc2c(c1)c(=O)oc1cc(OCC(=O)N3CCCC(C)C3)ccc12 (stereo not drawn),0.6,0,-0.54,99*,.,44
Cc1cccc(N2CCN(C(c3ccccc3)c3nnnn3C(C)(C)C)CC2)c1C (stereo not drawn),.,.,-2.7,.,.,.
O=C1[C@H]2[C@@H](C(=O)N1c1cccc3ccccc13)C1(C(=O)c3ccccc3C1=O)N1CCC[C@@H]21,0.7,0.6,0.54,38,1.4,26
COc1ccc(OC)c(CNC(=O)C2CCN(S(=O)(=O)N3CCCC3)CC2)c1,1.2,1,0.4,2,0.1,-20
Cc1cc(NC(=O)c2cc(-c3ccc(C)s3)nc3ccccc23)no1,0.1,0.3,.,67*,0.041,86*
CCCc1c(OCCCCc2nn[nH]n2)ccc(C(C)=O)c1O,.,.,.,.,0.19,.
O=C1C2C(C(=O)N1c1ccncc1)C1C=CC2C12CC2 (stereo not drawn),0.3,0.1,-1,92*,-0.19,75*
CCCn1c(/C=C/c2ccccc2)nc2ccccc21,1.4,0.5,-1.8,51*,-2.7,-41
COc1ccc(-c2cc(CNC(=O)CN(C)Cc3ccccc3)on2)cc1,1.8,0.5,1.4,50,.,-80
SMILES,CYP2C9 activ,CYP2C19 activ,Pyk2 oligo antag,CYP2C19 inh,Cav32 inh,CYP2C9 inh
Cc1nnc(SCCn2c(N(C)Cc3ccccc3)nc3c2c(=O)[nH]c(=O)n3C)s1,0.9,1,.,-4,3.1,9
O=C(CN(Cc1cccs1)C(=O)CSc1nnc(COc2ccccc2)o1)NC1CCCCC1,.,.,0.07,.,-0.22,.
O=C(C1=C[C@H](c2csc3ccccc23)C[C@H](OCCCCO)O1)N1CCN(Cc2ccc3c(c2)OCO3)CC1,.,.,.,.,-1.9,.
CCOC(=O)N1CCN(C(=O)c2ccccc2-c2ccccc2)CC1,.,.,-0.45,.,-0.033,.
COCCCn1c(SCC(=O)n2c(C)c(C)c3ccccc32)nnc1-c1ccoc1C,1.4,0.1,0.55,89*,-1.6,-38
O=C1CCCc2ccccc2N1Cc1ccc(Cl)cc1,0.3,0.1,-1,91*,-2.5,68*
CS(=O)(=O)N1CCCC(C(=O)NCCCN2CCc3ccccc3C2)C1 (stereo not drawn),1.2,0.9,0.4,13,0.79,-15
Cc1cccc(CN(CC(=O)N/N=C/c2cccs2)S(=O)(=O)c2ccc(Cl)cc2)c1,0.3,0.3,-1.8,74*,-2.6,70*
COc1ccc(NC(=O)CCS(=O)(=O)c2cccc3nonc23)c(OC)c1,0.9,0.6,-0.23,44,0.11,8
Cc1cc(C)n2ncc(C(=O)NCc3ccccc3)c2n1,1,0.8,-0.26,17,-0.3,-2
CCOc1ncccc1C(=O)OCC(=O)NCCc1ccc(OC)cc1,0.4,0.2,0.55,81*,0.015,58*
CCOC(=O)Cn1nnnc1C(CC)N(Cc1cc2c(C)cc(C)cc2[nH]c1=O)C1CCCC1 (stereo not drawn),1,1,.,1,.,4
COC(=O)[C@@H]1C[C@@]2(O)[C@H](O)[C@H](O)[C@H](O)C[C@H]2N1C/C=C/c1ccccc1,.,.,.,.,-1.6,.
COc1ccccc1NC(=O)CSc1nnnn1Cc1ccccc1,1,0.1,0.21,92*,-0.48,2
Clc1ccc2[nH]cc(-c3nnnn3-c3ccc4ccccc4c3)c2c1,1.2,1.1,-3.2*,-5,0.078,-16
O=C(NCCSCc1ccco1)Nc1ccc(Cl)cc1,0.6,0.6,1.8,38,.,36
CCOC(=O)C1CSC(CC(=O)Nc2ccc(Cl)cc2)C(=O)N1 (stereo not drawn),2*,0.6,-0.25,42,0.33,-102
Cc1ccc(OCc2nnc(SCC(=O)Nc3cccc4ccccc34)n2-c2ccccc2)cc1,.,.,-1.3,.,-3.7,.
O=C1c2[nH]nc(-c3ccccc3O)c2C(c2ccc(F)cc2)N1Cc1ccco1 (stereo not drawn),0,0.2,-2.6,84*,-4.5*,97*
O=C(CCCCCCN1C(=O)c2ccccc2C1=O)N1CCC(c2ccccc2)C1 (stereo not drawn),.,.,-0.32,.,-4.3*,.
